Drawing on PubChem BioAssay, this text covers z-score for 40 molecules.

SMILES strings stand for the structures. Activity calls are given as the source filed them.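 The calls were made as follows: active = z-score of at least 1.8 in each of two replicates, scored against plate mean and spread of sample wells; inactive = the rest.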

The assay in a line: viability rescue of complex I mutant cybrids, primary screen, cell-based, galactose medium, ATP luminescence (AID 1645843).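 Also: positive z means more ATP and so rescue of galactose-driven cybrid death.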 To be noted: complex I mutant cybrid cells, 72 h, active compounds read high.
For the molecule `CCc1n[nH]c2c1CN(C(=O)c1cncc(C)c1)CC2`, the z-score is 1.23 (inactive).

As for `CCOc1ccc2ccccc2c1-c1nc2c(cnn2CC)[nH]1`, the z-score is -0.255 (inactive).

Consider `c1ccc(-c2nccn2Cc2nc(-c3ccccn3)no2)cc1`, for which the z-score is 1.27 (inactive).

Turning to `COCCN(C)Cc1ccc(-c2nc(C)c(C)c(=O)[nH]2)cc1`, the z-score is -0.545 (inactive).

With `CC(C)CCC(=O)N1CCCCC1CCc1ccc(O)cc1` (stereo not given), the z-score is -0.375 (inactive).

As for `COc1ccc(-c2ncnc3sc(C)c(C)c23)c(OC)c1`, the z-score is 0.66 (inactive).

On to `COc1ccc(F)c(-c2cnc(C)[nH]2)c1`, for which the z-score was -0.545 (inactive).

In the case of `Cn1ccnc1-c1ccccc1C(=O)N1CCN(Cc2cccc(F)c2)CC1`, the z-score is 0.355 (inactive).

As for `CCN1CCC(N2CCCC(CN3CCCC3)C2)CC1` (stereo not given), the z-score was -0.48 (inactive).

With `COc1ccccc1N1CCN(C(=O)CCC(C)C)CC1(C)C`, the z-score is 2.31 (active).

For `Cc1cccc(-n2cc(-c3ccn(CC(=O)Nc4ccnn4C)n3)cn2)c1`, the z-score is 1.22 (inactive).

For `Cc1cccc2c(C(=O)N(C)C(C)C)cc(-c3cnc(C(C)(C)C)nc3)nc12`, the z-score was 2.35 (active).

`COc1cc(N2CCCC(c3nc(C(C)C)no3)C2)nc(N)n1` (stereo not given): the z-score is 0.815 (inactive).

For the molecule `CC(=O)NCCC1CCN(C(=O)C(C)Oc2cc(C)c(Cl)c(C)c2)CC1` (stereo not given), the z-score was -0.5 (inactive).

For the molecule `O=C1NCCN(C(=O)c2ccc(Cl)c(F)c2)C1Cc1ccccc1` (stereo not given), the z-score is -0.565 (inactive).

On to `Cc1cc(CN2CCN(C)C(CCO)C2)c2cccc(C)c2n1` (stereo not given), for which the z-score was -0.035 (inactive).

On to `CCCC(C)N(CC)C(=O)c1ccc(C#CC(C)(C)O)o1` (stereo not given), for which the z-score is -0.525 (inactive).

Regarding `Cc1sc2ccccc2c1-c1ccn(CC(=O)Nc2ccnn2C(C)C)n1`, the z-score was -0.855 (inactive).

For `CC1(C)C2(c3nc(Cc4c(F)cccc4Cl)no3)CC[C@@]1(C)C(=O)O2`, the z-score was -0.525 (inactive).

Take `CCCCC(CO)NC(C)CCc1ccc(OC)cc1` (stereo not given): the z-score was -0.47 (inactive).

`NC1CCN(C2CCN(c3cccc(-c4ccccc4)c3)CC2)CC1`: the z-score was -1.03 (inactive).

For `O=c1c2sccc2ncn1Cc1nc2ccccc2[nH]1`, the z-score is 0.03 (inactive).

For `CC(C)CN1CCN(c2ccc(C(F)(F)F)cn2)C(C)C1=O` (stereo not given), the z-score was -0.56 (inactive).

With `CCCC(C)CN(CC)C1CCS(=O)(=O)C1` (stereo not given), the z-score is -0.55 (inactive).

`Cc1cccc2ncn(C3CC(C)(C)NC(C)(C)C3)c(=O)c12`: the z-score was -0.515 (inactive).

Consider `CCCCCN1C(=O)C2(CCN(C(=O)N3CCCC3)CC2)Nc2ccccc21`, for which the z-score is -1.2 (inactive).

As to `CCC(CC)(CCC#N)CNC1COC2(CCCCC2)C1` (stereo not given), the z-score was -0.53 (inactive).

In the case of `CC(C)C1C(=O)N(C)CCN1C(=O)Nc1nc(-c2ccccc2)ns1` (stereo not given), the z-score is -0.345 (inactive).

Consider `Cc1nsc(NC(=O)N2CCC(C(=O)N3CCCC3)CC2)n1`, for which the z-score is -0.375 (inactive).

With `COc1ccc2c(c1)CC(c1nc(Cc3cccs3)no1)CO2` (stereo not given), the z-score is -0.1 (inactive).

With `COc1ccc(F)cc1-c1ccc2ccccc2n1`, the z-score was -0.15 (inactive).

Consider `Cc1ccc(-c2ncccc2OC2(C(=O)O)CCCC2)cc1C`, for which the z-score is -0.735 (inactive).

Turning to `COc1ccc2c(C(=O)N(C)CCc3ccccn3)cc(-c3cnn(C)c3)nc2c1`, the z-score was -0.54 (inactive).

Consider `Cc1cc(C(=O)N2CCCC(C)C2)c2ccc(C)c(C)c2n1` (stereo not given), for which the z-score was -0.505 (inactive).

For `CNCCCNC1CCN(c2ccc(-c3cccc(F)c3)cc2)CC1`, the z-score is -1.3 (inactive).

Take `Cc1nsc(NC(=O)N2CCN(c3ccccc3)CC2C)n1` (stereo not given): the z-score is 2.15 (active).

As to `O=c1c2c3c(sc2ncn1CCF)CCCCC3`, the z-score is -0.535 (inactive).

For the molecule `CCOC(=O)c1ccc(N2CCN(CC(C)C)C(=O)C2C)nc1` (stereo not given), the z-score was -0.53 (inactive).

As to `CCCCn1cc(-c2cc(C(=O)N3CCCC3C)c3cccc(C)c3n2)cn1` (stereo not given), the z-score was 1.28 (inactive).

For the molecule `O=C(c1cn2cccnc2n1)N1CCCC(Cn2cc(C3CCCC3)nn2)C1` (stereo not given), the z-score is -0.49 (inactive).
